These results are taken from PubChem BioAssay AID1347414 (National Center for Advancing Translational Sciences (NCATS), 2020).

Results filed as inconclusive are left out. Calls of active or inactive are those of the source. Calls follow the shape of the dose curve; as a rule, active = well fitted inhibition curve with a large enough effect; inconclusive = small, poorly fitted or top-dose-only effect; inactive = no such curve, though single readings can be large or run the other way.
Potency is read from the fitted curve at half-maximal effect.

The nature of the assay: qHTS to identify inhibitors of the type 1 interferon - major histocompatibility complex class I in skeletal muscle: Secondary screen by immunofluorescence. Also: nearly all actives have a fitted effect of over 70% in size. Particulars: C25cl48 myoblasts, IFN-b induced HLA-ABC immunofluorescence, 24 h; series mostly up to 49.8 µM. Put shortly: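 Immortalized human myoblasts C25cl48 were stimulated with 4.0 ng/ml IFN-beta and exposed to an 11-point 1:3 compound titration, top 50 uM, for 24 h at 37 C. They were then fixed and immunostained for HLA-ABC, and quantified by laser scanning cytometry.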
For orientation: In qHTS, concentration-response curves come from the screen itself.
With `O=C1Nc2nc(-c3c(O)cccc3OCC3CC3)cc([C@@H]3CCCNC3)c2CO1`, the Potency is 4.58 µM (active).
Under `CN(C)Cc1c(C(=O)NCCOc2ccc(C(=O)NO)cc2)oc2ccccc12` stands 0.162 µM (active); under `CN1CCN(C(=O)c2ccc3cc(CCNc4ncnc5ccc(C#N)cc45)ccc3c2)CC1`, “inactive”; under `C1=C/COCc2cc(ccc2OCCN2CCCC2)Nc2nccc(n2)-c2cccc(c2)COC/1`, 1.29 µM (active).
Turning to `COC(=O)C[C@](O)(CCCC(C)(C)O)C(=O)O[C@@H]1C(OC)=C[C@]23CCCN2CCc2cc4c(cc2[C@H]13)OCO4`, the Potency was 0.0289 µM (active).
As to `CCOC(=O)C1=C(C)NC2=C(C(=O)CC(C)(C)C2)C1c1ccc(-c2ccccc2)cc1` (stereo unspecified), the Potency result is “inactive”.
Under `Cc1sc2c(c1C)C(c1ccc(Cl)cc1)=N[C@@H](CC(=O)Nc1ccc(OCCOCCOCCOCCNc3cccc4c3C(=O)N(C3CCC(=O)NC3=O)C4=O)cc1)c1nnc(C)n1-2` (stereo partly specified) stands 0.0914 µM (active).
Next, `N#CC[C@H](C1CCCC1)n1cc(-c2ncnc3[nH]ccc23)cn1`: 0.458 µM (active).
Under `CCNC(=O)c1noc(-c2cc(C(C)C)c(O)cc2O)c1-c1ccc(CN2CCOCC2)cc1` stands “inactive”; under `C=C1C(=O)O[C@@H]2[C@H]3O[C@]3(C)CC/C=C(\C)CC[C@@H]12`, 7.26 µM (active).
Turning to `N#CCNC(=O)c1ccc(-c2ccnc(Nc3ccc(N4CCOCC4)cc3)n2)cc1`, the Potency is 1.62 µM (active).
Under `O=C(Nc1cn[nH]c1-c1nc2ccc(CN3CCOCC3)cc2[nH]1)NC1CC1` stands 2.89 µM (active).
For `CC1=C(CO)C(=O)O[C@@H]([C@@H](C)[C@H]2CC[C@H]3[C@@H]4C[C@H]5O[C@]56[C@@H](O)C=CC(=O)[C@]6(C)[C@H]4CC[C@]23C)C1`, the Potency was 0.726 µM (active).
Under `Cn1cc(-c2ccc(-c3cncc(Cl)c3N3CCC4(CCNC4=O)CC3)cc2)cn1` stands “inactive”; under `CC(C)(C)c1cnc(CSc2cnc(NC(=O)C3CCNCC3)s2)o1`, 0.289 µM (active); under `CNC(=O)c1nn(C)c2c1C(C)(C)Cc1cnc(Nc3ccc(N4CCN(C)CC4)cc3)nc1-2`, 5.76 µM (active).
Next, `CC1(COc2ccc3c(c2)ncn3-c2ccc3cccc(N4CCC(N)CC4)c3n2)COC1`: 5.14 µM (active); `COC(=O)c1nc(Cl)c(Cl)nc1N`: 5.76 µM (active).
Next, `CC[C@@]1(O)C(=O)OCc2c1cc1n(c2=O)Cc2c-1nc1ccccc1c2/C=N/OC(C)(C)C`: 3.24 µM (active); `CCc1c(-c2ccccc2C)nc2c(C#N)c[nH]n2c1=O`: “inactive”; `O=C(/C=C/c1ccc(CN(CCO)CCc2c[nH]c3ccccc23)cc1)NO`: 0.0364 µM (active).
With `CC(C)c1cc(CNc2nc(Nc3cc(C4CC4)[nH]n3)cc(N3CCN(C)CC3)n2)on1`, the Potency was 4.58 µM (active).
Under `CC(C)c1cnn2c(NCc3ccccc3)cc(N[C@@H](CO)[C@H](O)CO)nc12` stands 0.914 µM (active); under `Cc1[nH]c2ccccc2c1CCNCc1ccc(/C=C/C(=O)NO)cc1`, 0.0229 µM (active); under `COc1ccc(CNc2nc(N(CCO)CCO)nc3c2ncn3C(C)C)cc1`, 8.14 µM (active).
Next, `CO[C@H]1/C=C\C=C(\C)C(=O)NC2=CC(=O)C(NCCN(C)C)=C(C[C@@H](C)C[C@H](OC)[C@H](O)[C@@H](C)/C=C(/C)[C@@H]1OC(N)=O)C2=O`: “inactive”.
Under `CN(C)c1ccc(C(=O)NCCCCCCC(=O)NO)cc1` stands 0.647 µM (active); under `CC(C)C[C@H](NC(=O)[C@H](CCc1ccccc1)NC(=O)CN1CCOCC1)C(=O)N[C@@H](Cc1ccccc1)C(=O)N[C@@H](CC(C)C)C(=O)[C@@]1(C)CO1`, 0.0647 µM (active); under `COc1cccc2c1C(=O)c1c(O)c3c(c(O)c1C2=O)C[C@@](O)(C(=O)CO)C[C@@H]3O[C@H]1C[C@H](N)[C@H](OC2CCCCO2)[C@H](C)O1` (stereo partly specified), 5.14 µM (active).
Regarding `O=C1NC(=O)[C@@H](c2c[nH]c3ccccc23)[C@H]1c1cn2c3c(cccc13)CCC2`, the Potency result was “inactive”.
As for `OC1CCC(Oc2cccc3cnc(Nc4ccc5nc[nH]c5c4)nc23)CC1` (stereo unspecified), the Potency was 1.02 µM (active).
Under `CN1CCN(c2cccc(Nc3nc4c(-c5ccc(S(C)(=O)=O)cc5)cccn4n3)c2)CC1` stands 1.82 µM (active).
Under `O=C(/C=C/c1cccc(S(=O)(=O)Nc2ccccc2)c1)NO` stands 0.514 µM (active).
Next, `C=C1C(=O)O[C@@H]2[C@H]3O[C@]3(C)CCC=C(C)CC[C@@H]12`: 2.89 µM (active).
As to `Cc1ccc(C(N)=O)cc1Nc1nccc(-c2cn(C(C)C)c3cnccc23)n1`, the Potency was 3.33 µM (active).
Next, `Cc1ccc(-c2ncn(-c3ccc(Nc4nccc(-c5cccc(N6CCOCC6)c5)n4)cc3)n2)cn1`: 1.82 µM (active).
